Experimental data reported in PubChem BioAssay AID504333 (National Center for Advancing Translational Sciences (NCATS), 2011).
“And” between values parts separate entries of the source, which are not always exact repeats. Identical values can stand only once. Out of some 360,000 compounds screened, about 16,000 (4.4%) were called active. Where a call stands in place of a potency, no number is given. Another 9% or so got no clear call; they are omitted. The call rests on the fitted dose curve; in most records, active means well fitted inhibition curve with a large enough effect; inconclusive means small, poorly fitted or top-dose-only effect; inactive means no such curve, though single readings can be large or run the other way. Many of the other results were omitted from the sample, so actives are more common in it than they were.

These compounds were tested against Bromodomain adjacent to zinc finger domain protein 2B (Homo sapiens) (UniProt Q9UIF8) (assay: qHTS Assay for Inhibitors of BAZ2B). Settings: AlphaScreen BAZ2B-H3K14Ac peptide displacement; series mostly up to 114 µM.
Bromodomain adjacent to zinc finger domain protein 2B (Homo sapiens), sequence (Q9UIF8 whole entry, looked up, the tested form may be a part): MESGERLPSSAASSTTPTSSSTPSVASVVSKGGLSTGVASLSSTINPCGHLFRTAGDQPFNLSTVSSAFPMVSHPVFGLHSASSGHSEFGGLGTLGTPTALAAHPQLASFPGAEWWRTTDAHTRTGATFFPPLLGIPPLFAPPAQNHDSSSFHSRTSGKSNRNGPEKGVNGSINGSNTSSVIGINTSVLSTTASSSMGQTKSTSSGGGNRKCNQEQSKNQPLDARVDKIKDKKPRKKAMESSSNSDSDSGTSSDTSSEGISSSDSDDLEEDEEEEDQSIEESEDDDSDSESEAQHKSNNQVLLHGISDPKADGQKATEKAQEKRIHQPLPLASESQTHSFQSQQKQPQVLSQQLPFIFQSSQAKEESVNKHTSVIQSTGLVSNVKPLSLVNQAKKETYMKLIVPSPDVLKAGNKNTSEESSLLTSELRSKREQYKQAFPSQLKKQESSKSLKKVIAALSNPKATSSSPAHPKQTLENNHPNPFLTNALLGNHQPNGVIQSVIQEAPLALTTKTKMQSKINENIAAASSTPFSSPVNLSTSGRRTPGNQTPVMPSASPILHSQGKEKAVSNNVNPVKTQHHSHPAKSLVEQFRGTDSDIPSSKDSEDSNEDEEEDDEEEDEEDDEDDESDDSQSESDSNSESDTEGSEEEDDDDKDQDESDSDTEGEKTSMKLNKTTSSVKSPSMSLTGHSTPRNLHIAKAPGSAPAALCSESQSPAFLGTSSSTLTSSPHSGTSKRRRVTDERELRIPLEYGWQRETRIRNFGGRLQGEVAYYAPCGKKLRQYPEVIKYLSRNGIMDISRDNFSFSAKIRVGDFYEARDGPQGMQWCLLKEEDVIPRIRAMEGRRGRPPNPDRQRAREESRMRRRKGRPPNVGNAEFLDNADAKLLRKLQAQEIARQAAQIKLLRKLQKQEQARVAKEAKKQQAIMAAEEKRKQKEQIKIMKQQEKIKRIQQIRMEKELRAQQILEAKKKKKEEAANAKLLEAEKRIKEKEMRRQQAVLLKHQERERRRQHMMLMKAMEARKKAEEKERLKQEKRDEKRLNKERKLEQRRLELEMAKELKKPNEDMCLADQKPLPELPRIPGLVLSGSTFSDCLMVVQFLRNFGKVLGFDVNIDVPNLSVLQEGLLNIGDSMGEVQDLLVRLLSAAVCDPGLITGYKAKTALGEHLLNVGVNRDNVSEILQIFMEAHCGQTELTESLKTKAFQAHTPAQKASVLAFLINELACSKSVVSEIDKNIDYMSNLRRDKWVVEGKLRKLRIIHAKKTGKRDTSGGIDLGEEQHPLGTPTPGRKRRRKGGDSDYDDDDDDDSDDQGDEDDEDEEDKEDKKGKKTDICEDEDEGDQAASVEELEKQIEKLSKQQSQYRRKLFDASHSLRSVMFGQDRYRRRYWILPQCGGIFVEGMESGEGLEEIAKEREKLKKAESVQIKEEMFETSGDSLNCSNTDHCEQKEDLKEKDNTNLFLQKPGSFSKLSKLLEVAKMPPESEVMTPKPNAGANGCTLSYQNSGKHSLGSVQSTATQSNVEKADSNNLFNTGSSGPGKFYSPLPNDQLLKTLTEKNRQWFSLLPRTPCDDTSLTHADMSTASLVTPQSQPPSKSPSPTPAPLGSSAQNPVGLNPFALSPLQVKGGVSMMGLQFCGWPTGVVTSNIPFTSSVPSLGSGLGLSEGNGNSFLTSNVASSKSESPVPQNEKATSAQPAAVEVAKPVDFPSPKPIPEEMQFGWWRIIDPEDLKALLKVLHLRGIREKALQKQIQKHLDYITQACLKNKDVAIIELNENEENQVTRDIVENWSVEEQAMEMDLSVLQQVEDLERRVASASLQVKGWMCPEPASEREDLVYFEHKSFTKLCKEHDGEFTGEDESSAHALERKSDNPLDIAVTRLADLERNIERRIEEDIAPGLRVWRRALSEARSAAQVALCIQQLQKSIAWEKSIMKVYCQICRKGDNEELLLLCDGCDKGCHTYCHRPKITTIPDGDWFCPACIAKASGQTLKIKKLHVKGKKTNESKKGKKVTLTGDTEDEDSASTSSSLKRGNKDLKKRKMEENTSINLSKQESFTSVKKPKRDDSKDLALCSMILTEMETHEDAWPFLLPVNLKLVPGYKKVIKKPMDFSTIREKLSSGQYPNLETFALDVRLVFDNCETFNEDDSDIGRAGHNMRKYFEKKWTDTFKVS
Excerpt: BAZ2B (bromodomain adjacent to zinc finger domain, 2B) belongs to a family of ubiquitously expressed bromodomain containing proteins, which biological function has not yet been elucidated. […] The interaction of BAZ2B with ISWI mediated by the BAZ1 motif has recently been described. […] The protocol is based on the AlphaScreen (PerkinElmer) displacement assay developed by NCGC [5], but uses the peptide ligand Biot-H3K14Ac, a high affinity binding partner for BAZ2B, in an AlphaScreen format. Although AlphaScreen has significant advantages with its utility in a variety of epigenetic target assays, the primary screening data provided in this deposition should be used with caution due to the prevalence of screening artifacts. The top compound concentration tested was 110uM in this assay, which increases number of actives and potential artifacts. An AlphaScreen counterscreen is highly recommended to be run against any putative actives to eliminate non-specific artifacts. Alternatively, one can use other AlphaScreen assays in PubChem to filter out promiscuous hits. Eberharter, A. et al. ACF1 improves the effectiveness of nucleosome mobilization by ISWI through PHD-histone contacts. The EMBO journal 23, 4029-4039. 2004. PMID: 15457208 [2] Jones, M.H. et al. A novel family of bromodomain genes. Genomics 63, 40-45. 2000. PMID: 10662543 [3] Yasgar, et al. Compound Management for Quantitative High-Throughput Screening. JALA. 2008 Apr;13(2):79-89. PMID: 18496600 [4] Inglese, et al. Quantitative high-throughput screening: a titration-based approach that efficiently identifies biological activities in large chemical libraries. Proc Natl Acad Sci. 1;103(31):11473-8. 2006. PMID: 16864780 [5] Quinn et al. A chemiluminescence-based method for identification of histone lysine methyltransferase inhibitors. Mol Biosyst 6(5): 782-8. 2010. PMID: 20567762 [6] Baell,Holloway. New substructure filters for removal of pan assay interference compounds (PAINS) from screening libraries and for their exclusion in bioassays. J Med Chem. 53(7):2719-40. 2010. PMID: 20131845 NIH Molecular Libraries Probe Production Network [MLPCN] NIH Chemical Genomics Center [NCGC] Structural Genomics Consortium (SGC) NIH Grant: 5U54 MH084681-02
To each well of a 1,536w plate, 2ul of BAZ2B protein (final 50nM) and 1ul biotinylated histone peptide acetylated at Lys14 [b-H3(5-23)K14Ac] (final 50nM) were added in 1x PBS buffer, pH 7.4, containing 0.01% Tween-20, using a nanoliter dispenser. Formation of a protein-peptide complex proceeded at room temperature for 30 min. A Kalypsys pin-tool was employed to transfer 23 nL of library compound solution in DMSO to each well. Following a 30 min incubation of the protein-peptide complex with compounds at room temperature, a mixture of 40 ug/mL each streptavidin-coated donor and nickel chelate acceptor AlphaScreen beads (final 10 ug/mL) were added in a 1ul dispense for a final volume of 4ul. A brief centrifugation followed (1000rpm, 1 min) and were then incubated protected from the light for 20 min at room temperature. Plates were read on an EnVision multilabel plate reader using the 1,536 plate HTS AlphaScreen aperture (excitation time 80 ms, measurement time 240 ms).
Further: nearly all actives have a fitted effect of over 60% in size.
Potency means the concentration at half of the fitted maximal effect.

SMILES | Potency
c1ccc(-c2ccccc2OCCN2CCCCC2)cc1 | 50.1 µM (active)
Cc1ccc(CNC(=O)CSc2c3c(nc4cc(Cl)ccc24)CCCC3)cc1 | inactive
O=S(=O)(c1ccccc1)c1nc(-c2ccccc2F)oc1NCc1cccnc1 | inactive
CC[C@H](C)[C@@H](C(=O)N1CCNCC1)n1cc([C@@H](N)Cc2ccc(O)cc2)nn1 | inactive
COc1ccc(N2CCN(C(=O)c3c(C)oc4nc(C)nc(N5CCCC5)c34)CC2)cc1 | inactive
CC1CCN(c2oc(-c3ccccc3F)nc2C#N)CC1 | 14.1 µM (active)
CCC(CC)c1nnc(NC(=O)C2=COCCO2)s1 | inactive
Cc1ccc(NC(=O)CSCC(=O)Nc2sccc2C#N)cc1 | inactive
Cc1ccc(NC(=O)CC2S/C(=N/N=C3\CCCc4ccccc43)NC2=O)cc1 (stereo not drawn) | inactive
O=C(Nc1cccc2cccnc12)c1cccc(N2C(=O)CCC2=O)c1 | inactive
CCOc1ccccc1OCCCNCc1ccccc1 | 79.4 µM (active)
COc1ccc(CCNC(=O)C(=O)NCC2OCCN2S(=O)(=O)c2ccc(F)cc2)cc1OC (stereo not drawn) | inactive
O=[N+]([O-])c1cc(C(F)(F)F)ccc1NN=C1CCCC1 | 10 µM (active)
Cc1ccccc1C(=O)NCc1nc(-c2ccc(Cl)cc2)no1 | inactive
COc1ccc(C(=O)/C=C/c2ccc(OC3CSC3)cc2)cc1 | inactive
COc1ccc(NC(=O)CSc2nc(NS(=O)(=O)c3ccc(C)cc3)cc(=O)[nH]2)cc1 | 50.1 µM (active)
Cc1ccc(C(=O)OCc2nc(N)nc(Nc3ccccc3C)n2)cc1 | inactive
O=C(NCCCO)c1nn(-c2ccc(Cl)cc2)nc1CO | inactive
Oc1ccc2ccccc2c1N=Nc1nccs1 | 2 µM (active)
COc1cc2cc(C(=O)N/N=C/c3cccc(OC)c3OC)[nH]c2cc1OC | inactive
Cn1c(Nc2ccccc2)cc(=O)n(C)c1=O | inactive
Cc1ccc(S(=O)(=O)Oc2ccc(/C=N/NC(=O)c3ccncc3)cc2)cc1 | inactive
COC(=O)C1=C(C)N(C)C(=S)NC1c1ccccc1 (stereo not drawn) | inactive
O=C(C1=C(O)C(=O)N(CCOCCO)C1c1ccccn1)c1cccs1 (stereo not drawn) | 50.1 µM (active)
O=S(=O)(c1ccc(Cl)cc1)c1nnn2c1nc(NC1CCCC1)c1sccc12 | inactive

SMILES | Potency
O=C(Nc1ccc(NC(=O)c2ccccc2F)cc1)c1ccccc1F | inactive
CCc1nc2cccnc2n1-c1ccc(CC(=O)Nc2c(C)cccc2C)cc1 | inactive
CC(C)CC(=O)NCC(c1ccc2c(c1)OCO2)N1CCN(c2ccc(F)cc2)CC1 (stereo not drawn) | inactive
CCC(=O)Nc1sc(C(=O)Nc2ccccc2)c(C)c1C(=O)OC | inactive
CCOC(=O)c1c(NC(=O)c2cc(CC)on2)sc(C(C)=O)c1C | inactive
COc1cc(OC)c(NC(=O)c2c3c(nn2C)-c2ccccc2SC3)cc1Cl | inactive
O=C(COc1ccccc1)NCc1ccc2c(c1)CCN2C(=O)c1ccc(F)cc1 | inactive
COc1ccc(-c2nc3ccccc3c(=O)n2CCc2ccc(O)cc2)cc1 | inactive
O=C(CNC(=O)c1cccnc1)N/N=C/c1cccnc1 | inactive
COc1ccccc1N1CCN(C(CNC(=O)C(=O)NCc2ccc(C)cc2)c2cccnc2)CC1 (stereo not drawn) | inactive
Cc1cnc(NC(=O)c2ccccn2)s1 | 35.5 µM (active)
CC(=O)Nc1ccc(NC(=O)c2cc3sccc3n2Cc2ccc(F)cc2)cc1 | inactive
COc1cc(NC(=O)c2cc3ccc4cccnc4c3[nH]2)cc(OC)c1OC | inactive
Cc1ccc(-c2nc(SCc3ccc(Br)cc3)n3[nH]c(=O)cc3n2)cc1 | 79.4 µM (active)
CCOC(=O)c1c(NC(=O)COc2cc(C)ccc2C(C)C)sc(C)c1C | inactive
Cc1ccc(C(=O)Nc2c(C(=O)NC(C)(C)C)oc3ccccc23)cc1 | inactive
O=C(Cc1cccs1)Nc1nnc(SCc2ccc(F)cc2)s1 | inactive
O=c1[nH]c(=S)[nH]c2[nH]c(=S)[nH]c12 | 28.2 µM (active) and 22.4 µM (active)
CSc1c(SCc2ccccc2)cnn(Cc2ccccc2)c1=O | inactive
Cc1ccc(S(=O)(=O)C(C#N)c2nc3ccccc3nc2N2CCCC2)cc1C (stereo not drawn) | 79.4 µM (active)
Cc1ccc(-n2c(SCC(=O)Nc3cccc(F)c3)nc3c(oc4ccccc43)c2=O)cc1C | inactive
CCOC(=O)C1CCN(c2nc3c(S(=O)(=O)c4ccc(CC)cc4)nnn3c3ccc(Cl)cc23)CC1 | inactive
Cc1nn(CC(=O)N/N=C/c2ccc(F)cc2)c(C)c1[N+](=O)[O-] | inactive
CCOc1ccccc1NC(=O)Cn1c2ncccc2c(=O)n1-c1ccc(C)c(C)c1 | inactive
Cc1ccc(-n2nc(C)c(C(=O)O)c2-n2cccc2)cc1 | 50.1 µM (active)

SMILES | Potency
COc1ccc(Br)cc1/C=N/NC(=O)c1cccc(S(=O)(=O)N2CCOCC2)c1 | inactive
COCCn1c(SCC(=O)c2cc(C)ccc2C)nc2cc(C(=O)NC3CCCC3)ccc2c1=O | inactive
Cc1ccc(CN2C(=O)N/C(=C/c3cc(C)n(-c4ccccn4)c3C)C2=O)cc1 | inactive
CCC1CCCCN1Cc1c(O)ccc2c(=O)c(Oc3ccccc3Cl)c(C(F)(F)F)oc12 (stereo not drawn) | inactive
COc1ccccc1C(=O)OCc1cc(=O)n2nc(-c3cccs3)sc2n1 | inactive
O=C(N/N=C/c1ccccn1)C12CC3CC(CC(C3)C1)C2 | inactive
O=C(O)CCC(=O)N(Cc1cccs1)Cc1cccs1 | 56.2 µM (active)
CCn1c(SCC(=O)Nc2ccc3c(c2)OCCO3)nnc1-c1ccncc1 | inactive
COc1ccc(-c2nc3sc(CCNS(=O)(=O)c4ccc(F)c(C)c4)c(C)n3n2)cc1 | inactive
O=C(c1ccncc1)N1CCN(c2ccc3ccccc3n2)CC1 | inactive
O=C(COc1ccccc1Cl)Nc1ccc2nc(SCC(=O)N3CCCC3)sc2c1 | inactive
O=C(NCCN1C(=O)S/C(=C\c2cccnc2)C1=O)c1cccc(OC(F)F)c1 | inactive
Cc1cc(OCCCC(=O)NCCN2C(=O)S/C(=C\c3cccnc3)C2=O)ccc1Cl | inactive
Cc1cc(C)cc(NC(=S)NCCc2c[nH]c3ccccc23)c1 | 28.2 µM (active)
C=CC[n+]1c(-c2ccc(C)cc2)csc1NNC(=O)Nc1ccccc1 | 31.6 µM (active)
O=C(COc1ccc(Cl)cc1)N(Cc1ccco1)Cc1ccco1 | inactive
CCOc1ccc2nc(N3CCC(C(=O)Nc4cc(C)ccc4C)CC3)sc2c1 | inactive
COc1cccc(C(=O)NC(=O)Nc2ccc(-c3cc(C(F)(F)F)nn3-c3ccccc3)cc2)c1 | inactive
CCOC(=O)c1cc2c(=O)n3ccccc3nc2n(CC2CCCO2)c1=NC(=O)c1ccccc1F (stereo not drawn) | inactive
NNc1nc2c(Cl)cccc2s1 | 44.7 µM (active)
CCOc1ccc(C(=O)Nc2nccs2)cc1[N+](=O)[O-] | inactive
Cc1c(CNC(C)c2ccccc2)c(C(=O)O)c(C)n1Cc1c(F)cccc1Cl (stereo not drawn) | inactive
COc1ccc(-c2nn(-c3ccccc3)cc2/C=C\C(=O)N2CCOCC2)cc1[N+](=O)[O-] | inactive
CN(C(=O)CSc1nc2ccc(NC(=O)COc3ccccc3)cc2s1)c1ccccc1 | inactive
COc1ccc(-c2nc(C)c(CCNC(=O)c3ccc(C(F)(F)F)cc3)s2)cc1OC | inactive

SMILES | Potency
Cc1ccc(-c2nn(-c3ccccc3)cc2/C=C/C(=O)Nc2cccc(S(N)(=O)=O)c2)cc1 | inactive
Cc1ccc(CS(=O)(=O)c2ncc(Cl)c(C(=O)Nc3nnc(C)s3)n2)cc1 | inactive
COc1ccccc1OCCCn1c(-c2ccc(Cl)cc2)nc2ccccc2c1=O | inactive
COc1ccc(N2CCN(C(=O)C3CCN(C(=O)c4ccccc4Cl)CC3)CC2)cc1 | inactive
Cc1cc(=O)n2[nH]c(-c3sccc3-n3c(C)ccc3C)cc2n1 | 50.1 µM (active)
COc1ccc(NC(=O)C2CCN(c3ccc(Sc4ccc(C)cc4)nn3)CC2)c(OC)c1 | inactive
Cc1ccc(N2CC(c3nnc(Cc4ccccc4Cl)o3)CC2=O)cc1 (stereo not drawn) | inactive
Cc1ccc(C(=O)NNC(=O)c2cccs2)cc1 | inactive
CC(=O)Nc1cc(C(=O)NCc2ccc(F)cc2)ccc1Sc1ccc(F)cc1 | inactive
CCOc1c(Br)cc(/C=C2\C(=O)N(CCC#N)N=C2C)cc1OC | inactive
O=C(COc1ccccc1[N+](=O)[O-])NC1CC1 | inactive
Cc1ccc(OCCSc2nc3ccc(NC(=O)COc4ccc(C)cc4)cc3s2)cc1 | inactive
Cc1ccc(C)c(N2CCN(C(=O)CN3C(=O)COc4ccc(S(=O)(=O)N5CCCCCC5)cc43)CC2)c1 | inactive
O=C(Nc1ncccc1O)c1ccc(C(=O)c2ccccc2)cc1 | inactive
O=c1ccnc(Nc2ccc(Cl)cc2)[nH]1 | inactive
CCOc1ccc(-c2nonc2NC(=O)c2oc3ccc(CC)cc3c2C)cc1 | inactive
COC(=O)c1cc(NC(=O)CN2CCN(C(C)=O)CC2)cc(C(=O)OC)c1 | inactive
Nc1ccc(S(=O)(=O)NC(=O)c2ccccc2)cc1 | inactive
Cc1cc2c(cc3c(SCc4cccc(Cl)c4)nnc(C)n32)o1 | 25.1 µM (active)
COc1ccc(/C=C2/C(=O)OCc3cc(OC)c(OC)cc32)c(OC)c1 | inactive
CC(=O)n1c(C=Nc2ccccc2)c(O)c2ccccc21 | inactive
COc1ccccc1CNC(=O)CCn1c(=O)c2ccccc2n(CC(=O)Nc2cccc(Cl)c2)c1=O | 79.4 µM (active)
COc1ccccc1N1CCN(S(=O)(=O)CCNC(=O)COc2ccc(F)cc2)CC1 | inactive
